# Assay results from PubChem BioAssay (NCI).
# Compounds without any hit were thinned out: in the full panel of roughly 83,000, 20% have a hit.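 Method: cells in 96-well plates; compound added at one concentration; 48 h incubation; percent growth measured; values under 10 scored active.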 The source made the active and inactive calls.
# Tested on: EKVX NSCLC
# Test: NCI-60 one-dose screen, 48 h (100 = growth as untreated, 0 = no growth, -100 = all killed)
# Settings: 10 µM unless noted
# Protocol: Growth inhibition of the EKVX human Non-Small Cell Lung tumor cell line is measured as a screen for anti-cancer activity. Cells are grown in 96 well plates and exposed to the test compound for 48 hours. Compounds are tested at a single concentration, which is 10^-5 M for most compounds. The reported endpoint is percent growth (GI% or GIPRCNT), where numbers from 0 - 100% represent growth inhibition, and numbers from -100% - 0 represent cell death. For example, a value of 40 represents 60% growth inhibition. A value of 0 means no net growth occurred over the course of the experiment. A value of -40 indicates 40% of cells at the beginning of the experiment died by the end of the experiment. A value of -100 means all cells are dead at the end of the experiment.
# NCI-60 Human Tumor Cell Lines Screen was performed using the standard one-dose NCI protocol, which is described in more detail at https://dtp.cancer.gov/discovery_development/nci-60/default.htm.
# Compounds with GIPRCNT values below 10 were considered active. Activity score was based on GIPRCNT using the following formula: […]
# Score is 0 for GIPRCNT values of 100 or above, 50 for GIPRCNT values of 0, and 100 for GIPRCNT values of -100.
row,SMILES,growth
1,CNC1=C(Br)C(=O)c2c(C(=O)OC)c(C)nc(C)c2C1=O,79.3% (inactive)
2,CCN(CC)CCCC(Nc1c2ccc(Cl)cc2nc2ccc(OC)cc12)c1ccncc1 (stereo not given),87% (inactive)
3,CN(C)c1ccc(Cc2cc(-c3ccccc3)nn(C/C(=N/O)c3ccccc3)c2=O)cc1,49.5% (inactive)
4,O=C(N/N=C/c1ccccc1Cl)c1ccccc1Nc1ccnc(C(F)(F)F)c1,11.7% (inactive)
5,O=C1c2ccccc2C(=O)c2cc(Cn3c[n+](Cc4ccc5ccccc5c4)c4ccccc43)ccc21,73.9% (inactive)
6,Fc1ccc(/C=C/c2cc(/C=C/c3ccc(F)cc3)n(-c3cc(F)cc(F)c3)n2)cc1,92.3% (inactive)
7,O=C(NS(=O)(=O)c1ccccc1)n1cc(-c2ccncc2)c(-c2cc(O)cc(Cl)c2)n1,107% (inactive)
8,COc1ccc(C(=O)C2OC3=C(C(=O)CC(C)(C)C3)C2c2cccc(Oc3ccccc3)c2)cc1 (stereo not given),85% (inactive)
9,C#CCOc1cccc(Nc2c(Cl)c(CCl)nc3ccc(Oc4ccccc4)cc23)c1,76.5% (inactive)
10,O=C(Nc1ncc(Cc2ccccc2)s1)c1cc(-c2ccccc2)nc2ccccc12,98.1% (inactive)
11,Cc1c2cnccc2c(C)c2c1c1cc(C(=O)O)ccc1n2C,16% (inactive)
12,Nc1ncc(-c2ccc3ncnc(N4CCc5cc(F)c(Cl)cc54)c3c2)cc1C=O,4.02% (active)
13,O=C(Nc1ccc(Oc2cccc(F)c2)c(Cl)c1)c1cnccn1,51.3% (inactive)
14,N#C/C(=N\Nc1ccccc1)C(=O)Nc1cc(-c2ccccc2)nn1-c1ccccc1,28.3% (inactive)
15,COc1cc(/C=N/NC(=O)c2ccc3nc(-c4ccc(Cl)cc4)[nH]c3c2)cc(OC)c1OC,95.8% (inactive)
16,CC(=O)CC(=O)c1ccccc1.[Cu+2],99.4% (inactive)
17,CC(CN)[C@@H]1CC[C@]2(CO)CC[C@]3(C)[C@H](CC[C@@H]4[C@@]5(C)CCC(NCCO)C(C)(C)[C@@H]5CC[C@]43C)[C@@H]12 (stereo not given in full),73% (inactive)
18,C#Cc1cccc(Nc2nc(Cl)nc3cc(NC(=O)CCl)ccc23)c1,-76.5% (active)
19,Nc1nc(Nc2ccc([N+](=O)[O-])cc2O)nc(C(Cl)(Cl)Cl)n1,106% (inactive)
20,COC(=O)[C@H](C)NC(=O)[C@@H]1CCCN1C(=O)CNC(=O)[C@H](C)N,89.6% (inactive)

row,SMILES,growth
1,CN1CCN(CCCNC(=O)c2c3c(n4ccccc24)C(=O)c2ncccc2C3=O)CC1,24% (inactive)
2,COc1ccc(/C=N\NC(=O)c2ccc3nc(-c4ccc(Cl)cc4)[nH]c3c2)cc1,29.4% (inactive)
3,Cc1ccc(-c2nn(CC(=O)N3CCOCC3)c(N)c2C#N)cc1,102% (inactive)
4,NS(=O)(=O)Oc1cccc(-c2nc3sccn3c2-c2ccccc2)c1,66.7% (inactive)
5,N#CSCc1cc(Cl)c(CSC#N)cc1Cl,104% (inactive)
6,COc1ccc(NC(=O)c2ccc(Cl)cc2Cl)cc1,89.1% (inactive)
7,C=CCn1c(SCC(=O)Nc2ccc(C(=O)/C=C/c3ccc(Cl)cc3)cc2)nnc1-c1ccccc1,92.3% (inactive)
8,Cn1cc(-c2ccc3c(Nc4cccc(NC(=O)Nc5cccc(F)c5)c4)ncnc3c2)cn1,53% (inactive)
9,COc1cccc(C(=O)Nc2cccc(NC(=O)c3ccccn3)c2)c1,94.1% (inactive)
10,CC(Cc1cccc2ccccc12)C(N)=O (stereo not given),104% (inactive)
11,O=C(Nc1ccccc1C(F)(F)F)C1=NCCCCN1,93.1% (inactive)
12,CCOC(=O)CC1C(CNC(=O)NC)OC(n2cnc3c(NC(=O)Nc4ccccc4)ncnc32)C1O[Si](C)(C)C(C)(C)C (stereo not given),63.7% (inactive)
13,O=C1CC2C=CCN2C=C1NC(=O)c1ccccc1 (stereo not given),94.6% (inactive)
14,Nc1nc(N)c2c(n1)NC(c1cccc(Nc3ccnc4cc(C(F)(F)F)ccc34)c1)CC(c1ccc(Cl)cc1)=N2 (stereo not given),50.8% (inactive)
15,C=CC(=O)Nc1ccc2ncnc(Nc3cccc(NS(=O)(=O)CCC)c3Cl)c2c1,51.8% (inactive)
16,COc1cc(/C=C2\C(=O)N(CCOc3cc(O)c4c(=O)cc(-c5ccccc5)oc4c3)c3ccccc32)cc(OC)c1O,83.2% (inactive)
17,O=[N+]([O-])c1ccc(N/N=C\c2cc(Cl)ccc2O)nc1,31% (inactive)
18,NC(=N\N=C/c1ccc(Cl)cc1Cl)/C(N)=N\N=C/c1ccc(Cl)cc1Cl,77.3% (inactive)
19,CC(=O)c1ccc(Nc2nccc(-c3ccc(Cl)cc3)n2)cc1,99.2% (inactive)
20,O=C(Nc1ccc(Cl)cc1)C1=NCCCCN1,80% (inactive)
